# Test results reported in PubChem BioAssay (NCI).
# This is part of a sample that, as a whole, favours compounds with a hit. Of some 83,000 tested, about 20% had one in any assay.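 Assay: single dose, 48 h. Readout: percent growth (0 = no net growth; negative = cell death). Active: <10.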 Values without a mark were called inactive. Calls of active or inactive are those of the source.
# Test system: SN12C renal
# Assay: NCI-60 one-dose screen, 48 h (100 = growth as untreated, 0 = no growth, -100 = all killed)
# Conditions: 10 µM
row,Compound,growth
1,COc1cc2cc(C(=O)N3C[C@@H](CCl)c4c3cc(OC(=O)N3CCN(C)[C@@H]5CSSC[C@@H]53)c3ccccc43)[nH]c2c(OC)c1OC,-44.6% (active)
2,COc1cc2cc(C(=O)N3C[C@@H](CCl)c4c3cc(OC(=O)N3CCN(C(=O)CCC(=O)N5CCN(C)CC5)[C@@H]5CSSC[C@@H]53)c3ccccc43)[nH]c2c(OC)c1OC,-37.7% (active)
3,COC(=O)c1ccc(-n2cc(CCCN(CCNc3ccnc4cc(Cl)ccc34)C(=O)CCC(=O)O[C@@H]3O[C@@H]4OC5(C)CC[C@H]6[C@H](C)CC[C@@H]([C@H]3C)[C@@]46OO5)nn2)cc1,44%
4,O=C([Se]C1C=CCCC1)c1ccc(C(=O)[Se]C2C=CCCC2)s1 (stereo unspecified),-81.8% (active)
5,O=C(/C=C/c1cccc(Br)c1)c1nc2ccccc2n1Cc1ccc(F)cc1,47.3%
6,CC[C@]12C=CCN3CC[C@@]4(c5ccc(OC)cc5N(C)[C@H]4[C@@](O)(C(=O)OC)[C@@H]1OC(=O)CCC[P+](c1ccc(C)cc1)(c1ccc(C)cc1)c1ccc(C)cc1)[C@@H]32,-88.1% (active)
7,O=C(NC([Se])=NC1CCCCC1)c1ccccc1,39.6%
8,O=C(/C=C/c1ccc(F)cc1)c1nc2ccccc2n1Cc1ccc(F)cc1,21.9%
9,O=C(/C=C/c1ccccc1)c1nc2ccccc2n1Cc1ccc(Br)cc1,-58.7% (active)
10,C=CC[Se]C(=O)c1cncc(C(=O)[Se]CC=C)c1,-95.6% (active)
11,COc1ccc(OC)c(/C=C/C(=O)c2nc3ccccc3n2Cc2ccc(F)cc2)c1,4.76% (active)
12,O=C(/C=C/c1ccc(F)cc1)c1nc2ccccc2n1Cc1ccc(Br)cc1,-40.4% (active)
13,CC[C@]12C=CCN3CC[C@@]4(c5ccc(OC)cc5N(C)[C@H]4[C@@](O)(C(=O)OC)[C@@H]1OC(=O)CCCC[P+](c1ccc(C)cc1)(c1ccc(C)cc1)c1ccc(C)cc1)[C@@H]32,-88.5% (active)
14,CC(C)N=C([Se])NC(=O)c1cccs1,-21.4% (active)
15,CC1=C(CCC=NNC(N)=O)C2=C(C)C3(CC3)[C@@](C)(O)C(=O)C2=C1,-61.3% (active)
16,Cc1ccc2[nH]c(=S)n(-c3ccc(F)cc3)c(=O)c2c1,92.2%
17,C#CC[Se]C(=O)c1ccc2n[se]nc2c1,56.3%
18,CC1=C(COCCOC(=O)c2ccc(S(=O)(=O)F)cc2)C2=C(C)C3(CC3)[C@@](C)(O)C(=O)C2=C1,-19.9% (active)
19,CC12CCC3(CCC(=O)NCCCNc4ccnc5cc(Cl)ccc45)[C@@](C)(OO[C@]3(C)O1)O2,-15.1% (active)
20,O=C(/C=C/c1ccc(Br)cc1)c1nc2ccccc2n1Cc1ccc(Br)cc1,8.28% (active)
21,COC(=O)CCn1c(-c2ccc(-n3cc(-c4ccc(O[C@H]5O[C@@H]6OC7(C)CC[C@H]8[C@H](C)CC[C@@H]([C@H]5C)[C@@]68OO7)cc4)nn3)cc2)nc2ccccc21,16.3%
22,CC1=C(C=O)C2=C(C)C3(CC3)[C@@](C)(O)C(=O)C2=C1,44.2%
23,N#C[Se]CC(=O)Nc1cccc(C(F)(F)F)c1,-78.1% (active)
24,CCC[Se]C(=O)c1ccc(C(=O)[Se]CCC)s1,-75% (active)
25,C[C@H]1[C@@H](CC(=O)N[C@@H](Cc2coc3ccccc23)B(O)O)O[C@@H]2OC3(C)CC[C@H]4[C@H](C)CC[C@@H]1[C@@]24OO3,-78.6% (active)
26,O=C(/C=C/c1ccco1)c1nc2ccccc2n1Cc1ccc(F)cc1,79.2%
27,COC(=O)C[C@](O)(CCC(C)C)C(=O)O[C@H]1C(OC)=C[C@@]23CCCN2CCc2cc4c(cc2[C@@H]13)OCO4,-14.9% (active)
28,C[C@H]1[C@H](OC(=O)CCC(=O)N(CCCc2cn(-c3ccc(C#N)cc3)nn2)CCNc2ccnc3cc(Cl)ccc23)O[C@@H]2OC3(C)CC[C@H]4[C@H](C)CC[C@@H]1[C@@]24OO3,58.9%

# Test system: UO-31 renal
# Assay: as above
# Conditions: 10 µM
row,Compound,growth
1,CC1=C2C(=C[C@@](C)(COP(=O)(Oc3ccccc3)Oc3ccccc3)[C@@H]2O)C(=O)[C@@](C)(O)C12CC2,-68.6% (active)
2,CC(=O)Oc1ccccc1C(=O)NC([Se])=NC1CCCCC1,-87.7% (active)
3,CCOP(=O)(CC(F)(F)C(F)(F)F)OCC,25.1%
4,C[C@H]1[C@@H](Oc2ccc(-c3cn(-c4ccnc5cc(Cl)ccc45)nn3)cc2)O[C@@H]2OC3(C)CC[C@H]4[C@H](C)CC[C@@H]1[C@@]24OO3,10.7%
5,COc1cc2cc(C(=O)N3C[C@@H](CCl)c4c3cc(OC(=O)N3CCN(C)[C@@H]5CSSC[C@@H]53)c3ccccc43)[nH]c2c(OC)c1OC,-33.5% (active)
6,COc1cc2cc(C(=O)N3C[C@@H](CCl)c4c3cc(OC(=O)N3CCN(C(=O)CCC(=O)N5CCN(C)CC5)[C@@H]5CSSC[C@@H]53)c3ccccc43)[nH]c2c(OC)c1OC,-65.2% (active)
7,COC(=O)c1ccc(-n2cc(CCCN(CCNc3ccnc4cc(Cl)ccc34)C(=O)CCC(=O)O[C@@H]3O[C@@H]4OC5(C)CC[C@H]6[C@H](C)CC[C@@H]([C@H]3C)[C@@]46OO5)nn2)cc1,19.6%
8,O=C(NC([Se])=NC1CCCCC1)c1ccccc1,6.45% (active)
9,O=C(/C=C/c1ccc(F)cc1)c1nc2ccccc2n1Cc1ccc(Br)cc1,-92.5% (active)
10,CC(C)N=C([Se])NC(=O)c1cccs1,12.4%
11,CC1=C(CCC=NNC(N)=O)C2=C(C)C3(CC3)[C@@](C)(O)C(=O)C2=C1,-65.2% (active)
12,Cc1ccc2[nH]c(=S)n(-c3ccc(F)cc3)c(=O)c2c1,82.7%
13,C#CC[Se]C(=O)c1ccc2n[se]nc2c1,22.6%
14,CC1=C(COCCOC(=O)c2ccc(S(=O)(=O)F)cc2)C2=C(C)C3(CC3)[C@@](C)(O)C(=O)C2=C1,-33.3% (active)
15,O=C(/C=C/c1ccc(Br)cc1)c1nc2ccccc2n1Cc1ccc(Br)cc1,-66.4% (active)
16,N#C[Se]CC(=O)Nc1cccc(C(F)(F)F)c1,-84.2% (active)
17,C[C@H]1[C@@H](CC(=O)N[C@@H](Cc2coc3ccccc23)B(O)O)O[C@@H]2OC3(C)CC[C@H]4[C@H](C)CC[C@@H]1[C@@]24OO3,18.3%
18,C[C@H]1[C@H](OC(=O)CCC(=O)N(CCCc2cn(-c3ccc(C#N)cc3)nn2)CCNc2ccnc3cc(Cl)ccc23)O[C@@H]2OC3(C)CC[C@H]4[C@H](C)CC[C@@H]1[C@@]24OO3,15%
